The values that follow come from ChEMBL document CHEMBL1961873, “Compounds: GSK PKIS; Assays: Nanosyn kinase panel” (2012).

Experiment [1] addresses Casein kinase I isoform gamma-2 (Homo sapiens) (UniProt P78368). The following applies: at 1 µM.
Experiment [2] addresses Casein kinase I isoform gamma-3 (Homo sapiens) (UniProt Q9Y6M4). The conditions noted are these: at 0.1 µM.
Experiment [3] shares this target. The following applies: at 1 µM.
Experiment [4] deals with Cyclin-dependent kinase 1 (Homo sapiens) (UniProt P06493). The conditions noted are these: at 0.1 µM.
Experiment [5] shares this target. The following applies: at 1 µM.
In experiment [6] the target is Cyclin-dependent kinase 2 (Homo sapiens) (UniProt P24941). The following applies: at 0.1 µM.
The target is the same in experiment [7]. The following applies: at 1 µM.
Experiment [8] shares this target. The following applies: at 0.1 µM. This is another data set of the same source.
The target is the same in experiment [9]. The conditions noted are these: at 1 µM. This is another data set of the same source.
The target of experiment [10] is T1, CDK3/Cyclin E (Homo sapiens) (UniProt P24864+Q00526). The following applies: at 0.1 µM.
Experiment [11] has as its target T1, CDK3/Cyclin E (Homo sapiens). The conditions noted are these: at 1 µM.
For experiment [12], the target named is Cyclin-dependent kinase 4 (Homo sapiens) (UniProt P11802). The conditions noted are these: at 0.1 µM.
Experiment [13] has the same target. The conditions noted are these: at 1 µM.
Experiment [14] concerns the target Cyclin-dependent kinase 5 (Homo sapiens) (UniProt Q00535). The conditions noted are these: at 0.1 µM.
The target is the same in experiment [15]. The following applies: at 1 µM.
Experiment [16] has as its target Cyclin-dependent kinase 6 (Homo sapiens) (UniProt Q00534). The conditions noted are these: at 0.1 µM.
For experiment [17] the target is unchanged. The following applies: at 1 µM.
In experiment [18] the target is Dual specificity protein kinase CLK2 (Homo sapiens) (UniProt P49760). The following applies: at 0.1 µM.
Experiment [19] has the same target. The conditions noted are these: at 1 µM.
Experiment [20] addresses Dual specificity protein kinase CLK3 (Homo sapiens) (UniProt P49761). The conditions noted are these: at 0.1 µM.

Chain of Casein kinase I isoform gamma-2 (Homo sapiens) (P78368 whole entry, looked up, canonical isoform): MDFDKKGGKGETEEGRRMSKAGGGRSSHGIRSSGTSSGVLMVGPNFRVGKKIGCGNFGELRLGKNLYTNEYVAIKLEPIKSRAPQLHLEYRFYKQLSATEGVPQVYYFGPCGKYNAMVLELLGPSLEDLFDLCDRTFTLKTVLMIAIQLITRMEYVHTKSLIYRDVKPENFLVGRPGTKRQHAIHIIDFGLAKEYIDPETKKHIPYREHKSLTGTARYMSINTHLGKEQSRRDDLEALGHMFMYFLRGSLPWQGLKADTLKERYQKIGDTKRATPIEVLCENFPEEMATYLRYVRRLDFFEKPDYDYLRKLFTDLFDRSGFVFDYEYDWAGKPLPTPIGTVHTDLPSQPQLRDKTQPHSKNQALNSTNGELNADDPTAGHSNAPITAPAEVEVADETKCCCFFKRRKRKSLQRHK
Chain of Cyclin-dependent kinase 5 (Homo sapiens) (Q00535 whole entry, looked up): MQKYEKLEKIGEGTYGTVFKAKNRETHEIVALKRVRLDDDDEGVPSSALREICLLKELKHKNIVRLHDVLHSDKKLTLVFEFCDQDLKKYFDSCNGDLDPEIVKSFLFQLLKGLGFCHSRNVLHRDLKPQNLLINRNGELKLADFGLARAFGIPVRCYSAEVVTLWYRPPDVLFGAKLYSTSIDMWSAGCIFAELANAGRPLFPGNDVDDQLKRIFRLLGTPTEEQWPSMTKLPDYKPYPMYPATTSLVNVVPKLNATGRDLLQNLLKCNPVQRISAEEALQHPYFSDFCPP
Chain of Dual specificity protein kinase CLK2 (Homo sapiens) (P49760 whole entry, looked up): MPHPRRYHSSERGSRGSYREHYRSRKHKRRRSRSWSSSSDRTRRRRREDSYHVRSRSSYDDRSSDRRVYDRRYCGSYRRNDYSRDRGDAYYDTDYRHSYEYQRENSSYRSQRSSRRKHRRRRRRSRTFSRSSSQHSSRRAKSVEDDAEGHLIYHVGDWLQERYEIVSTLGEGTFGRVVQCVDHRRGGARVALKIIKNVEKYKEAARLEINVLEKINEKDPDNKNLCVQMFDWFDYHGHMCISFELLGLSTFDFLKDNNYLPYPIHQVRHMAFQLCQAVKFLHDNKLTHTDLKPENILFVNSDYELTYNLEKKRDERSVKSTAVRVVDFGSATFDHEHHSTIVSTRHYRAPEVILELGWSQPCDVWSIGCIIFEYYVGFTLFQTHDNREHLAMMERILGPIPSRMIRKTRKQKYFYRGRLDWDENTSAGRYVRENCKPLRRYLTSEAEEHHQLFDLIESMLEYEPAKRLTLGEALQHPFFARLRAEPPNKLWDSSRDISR
Chain of Cyclin-dependent kinase 6 (Homo sapiens) (Q00534 whole entry): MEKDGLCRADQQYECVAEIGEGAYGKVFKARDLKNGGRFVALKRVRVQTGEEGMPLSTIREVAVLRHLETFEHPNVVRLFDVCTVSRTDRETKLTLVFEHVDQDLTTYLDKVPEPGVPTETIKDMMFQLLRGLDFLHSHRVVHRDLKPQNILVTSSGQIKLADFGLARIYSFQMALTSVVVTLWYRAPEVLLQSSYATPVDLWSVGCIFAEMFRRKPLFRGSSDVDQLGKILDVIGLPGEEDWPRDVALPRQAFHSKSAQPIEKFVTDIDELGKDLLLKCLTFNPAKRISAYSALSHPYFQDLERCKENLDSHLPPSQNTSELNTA
Chain of Cyclin-dependent kinase 1 (Homo sapiens) (P06493 whole entry, looked up): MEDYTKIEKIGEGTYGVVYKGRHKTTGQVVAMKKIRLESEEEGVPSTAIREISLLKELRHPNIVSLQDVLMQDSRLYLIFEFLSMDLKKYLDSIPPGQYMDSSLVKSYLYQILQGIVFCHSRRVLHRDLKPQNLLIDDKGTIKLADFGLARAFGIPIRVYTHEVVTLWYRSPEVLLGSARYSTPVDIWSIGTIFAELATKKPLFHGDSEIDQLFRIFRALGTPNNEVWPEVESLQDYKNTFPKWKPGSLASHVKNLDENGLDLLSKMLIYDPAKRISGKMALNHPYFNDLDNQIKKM
Chain of Cyclin-dependent kinase 4 (Homo sapiens) (P11802 whole entry): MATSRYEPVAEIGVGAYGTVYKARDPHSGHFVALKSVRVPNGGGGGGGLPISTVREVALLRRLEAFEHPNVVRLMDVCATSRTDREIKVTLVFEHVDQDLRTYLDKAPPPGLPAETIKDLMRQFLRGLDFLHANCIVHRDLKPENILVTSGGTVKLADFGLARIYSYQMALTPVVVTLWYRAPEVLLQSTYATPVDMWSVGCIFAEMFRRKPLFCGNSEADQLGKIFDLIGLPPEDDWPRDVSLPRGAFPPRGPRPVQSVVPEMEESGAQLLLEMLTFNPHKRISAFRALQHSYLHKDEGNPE
Chain of Casein kinase I isoform gamma-3 (Homo sapiens) (Q9Y6M4 whole entry, looked up, canonical isoform): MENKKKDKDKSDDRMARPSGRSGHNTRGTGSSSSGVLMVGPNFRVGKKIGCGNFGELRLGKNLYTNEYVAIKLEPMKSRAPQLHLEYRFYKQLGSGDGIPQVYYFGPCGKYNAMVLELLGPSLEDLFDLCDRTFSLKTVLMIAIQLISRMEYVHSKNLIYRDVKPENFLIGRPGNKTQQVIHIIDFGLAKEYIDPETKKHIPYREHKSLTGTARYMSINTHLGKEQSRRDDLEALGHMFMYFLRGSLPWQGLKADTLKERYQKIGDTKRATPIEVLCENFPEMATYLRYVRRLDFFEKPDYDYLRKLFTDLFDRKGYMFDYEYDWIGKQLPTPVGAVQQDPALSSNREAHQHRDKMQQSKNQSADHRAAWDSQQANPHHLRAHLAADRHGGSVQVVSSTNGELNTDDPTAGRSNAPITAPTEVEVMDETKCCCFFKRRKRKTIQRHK
Chain of Dual specificity protein kinase CLK3 (Homo sapiens) (P49761 whole entry, looked up): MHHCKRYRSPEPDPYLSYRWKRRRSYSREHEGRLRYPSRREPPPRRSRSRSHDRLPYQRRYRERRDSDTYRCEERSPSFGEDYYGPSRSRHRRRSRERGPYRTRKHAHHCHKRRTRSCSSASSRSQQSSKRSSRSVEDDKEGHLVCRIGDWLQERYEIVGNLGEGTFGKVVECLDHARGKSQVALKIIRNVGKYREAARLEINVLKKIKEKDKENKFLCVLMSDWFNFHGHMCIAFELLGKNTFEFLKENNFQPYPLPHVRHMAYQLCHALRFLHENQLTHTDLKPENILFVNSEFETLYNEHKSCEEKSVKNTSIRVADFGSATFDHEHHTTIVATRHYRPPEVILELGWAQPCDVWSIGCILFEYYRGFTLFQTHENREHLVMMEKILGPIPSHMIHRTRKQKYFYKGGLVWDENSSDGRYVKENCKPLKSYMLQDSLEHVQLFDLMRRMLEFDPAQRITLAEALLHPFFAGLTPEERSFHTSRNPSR
T1 sequence (P24864 whole entry, looked up): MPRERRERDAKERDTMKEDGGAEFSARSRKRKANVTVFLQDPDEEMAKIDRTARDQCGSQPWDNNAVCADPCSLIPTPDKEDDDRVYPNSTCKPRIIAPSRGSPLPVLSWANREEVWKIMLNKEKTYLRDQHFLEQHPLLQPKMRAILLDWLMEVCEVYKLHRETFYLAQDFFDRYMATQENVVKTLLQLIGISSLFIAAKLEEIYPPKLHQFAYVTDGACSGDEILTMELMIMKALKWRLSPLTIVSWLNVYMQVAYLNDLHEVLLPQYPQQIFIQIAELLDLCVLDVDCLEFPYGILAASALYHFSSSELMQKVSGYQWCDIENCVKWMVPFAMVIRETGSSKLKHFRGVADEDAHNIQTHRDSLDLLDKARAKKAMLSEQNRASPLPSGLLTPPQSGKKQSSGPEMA
T1 sequence (Q00526 whole entry, looked up): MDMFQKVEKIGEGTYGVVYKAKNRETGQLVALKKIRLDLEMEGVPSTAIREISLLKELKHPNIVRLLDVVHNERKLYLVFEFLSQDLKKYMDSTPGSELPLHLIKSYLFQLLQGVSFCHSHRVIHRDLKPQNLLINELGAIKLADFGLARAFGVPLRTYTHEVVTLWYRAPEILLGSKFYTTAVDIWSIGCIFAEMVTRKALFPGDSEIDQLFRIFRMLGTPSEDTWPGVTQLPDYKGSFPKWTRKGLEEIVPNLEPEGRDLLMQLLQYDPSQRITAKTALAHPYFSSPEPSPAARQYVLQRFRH

`CCn1c(-c2nonc2N)nc2c(C#CC(C)(C)O)nc(OC[C@@H](N)c3ccccc3)cc21`: the inhibition (in general, the drop in the measured response relative to a control, in per cent) in experiment [1] is 2.82%; in experiment [2] it was -1.72%; in experiment [3], 1.57%; in experiment [4], -0.31%; in experiment [5], -0.33%; in [6] it was 0.3%. Also, the inhibition was 5.96% in [7]; -0.8% in experiment [8]; 1.32% in experiment [9]; -0.42% in experiment [10]; 0.99% in [11]; -0.22% in [12]. Moreover, the inhibition in experiment [13] is 0.8%; in experiment [14], 0.35%; in experiment [15], 0.49%; in [16], -0.27%; in experiment [17], -0.99%; in experiment [18], 0.81%. The inhibition in [19] was 2.4%; in experiment [20] it was -0.31%.
For the compound `O=C1NC(=O)C(c2cccc(Cl)c2)=C1Nc1ccc(O)c(Cl)c1`, the inhibition in experiment [1] was found to be 0.54%; in experiment [2], 1.06%; in experiment [3], 0.9%; in experiment [4], 0.73%; in [5], 7.55%; in experiment [6] it was 1.84%. Further, the inhibition in [7] stood at 6.86%; in experiment [8], 2.79%; in experiment [9], 10.6%; in experiment [10], 3.01%; in experiment [11], 6.94%; in experiment [12] it was 2.23%. For the same compound, the inhibition in experiment [13] is 13.9%; in experiment [14], 1.36%; in [15], 7.25%; in [16], -3.15%; in experiment [17], 12.6%; in [18], 4.59%. Further, the inhibition is 26.1% in experiment [19] and -0.5% in experiment [20].
Regarding `CS(=O)(=O)CCNCc1ccc(-c2ccc3ncnc(Nc4ccc(OCc5ccccc5)c(Cl)c4)c3c2)o1`, the inhibition is 0.01% in experiment [1]; 0.7% in experiment [2]; -0.59% in experiment [3]; 2.72% in experiment [4]; 3.96% in experiment [5]; 2.6% in [6]. Moreover, the inhibition was 3.73% in experiment [7]; 3.64% in experiment [8]; 4.5% in [9]; 0.1% in experiment [10]; -1.2% in experiment [11]; -0.14% in experiment [12]. For the same compound, the inhibition in experiment [13] was 4.1%; in experiment [14] it was 2.15%; in [15], 3.8%; in [16], -5.27%; in experiment [17], -2.22%; in experiment [18] it was 2.2%. The inhibition is 1.75% in experiment [19] and 0.36% in experiment [20].
For the compound `O=C1NC(=O)C(N2CCc3ccccc32)=C1c1ccc(Cl)cc1`, the inhibition in [1] is 5.08%; in experiment [2] it was 4.47%; in experiment [3], 3.56%; in experiment [4] it was 1.77%; in [5], 3.26%; in [6], -1.05%. In addition, the inhibition in experiment [7] stood at 0.31%; in experiment [8] it was 5.31%; in experiment [9] it was 6.11%; in experiment [10] it was 3.85%; in experiment [11], 0.23%; in [12] it was 3.68%. The inhibition in experiment [13] is 5.74%; in experiment [14] it was 2.06%; in experiment [15] it was 2.74%; in [16] it was -3.76%; in experiment [17] it was 5.39%; in [18], -0.03%. Besides, the inhibition in [19] came to 0.46%; in [20], 2.68%.
Regarding `O=C1NC(=O)C(c2ccccc2Cl)=C1Nc1cccc(O)c1`, the inhibition in experiment [1] was determined as 2.79%; in [2] it was 0.98%; in [3], 1.47%; in [4] it was 2.95%; in [5], 21%; in experiment [6], 3.51%. Besides, the inhibition is 20.6% in [7]; 3.32% in [8]; 18.7% in [9]; 2.37% in [10]; 19.4% in experiment [11]; 7.12% in experiment [12]. Also, the inhibition in experiment [13] amounted to 25.4%; in experiment [14] it was 4.62%; in experiment [15] it was 26.6%; in [16], 7.16%; in [17] it was 28.7%; in experiment [18], 4.29%. For the same compound, the inhibition is 36.9% in experiment [19] and 2.2% in experiment [20].
As to `CN(C)c1cc2c(Nc3ccc4nc(Cc5ccccc5)[nH]c4c3)ncnc2cn1`, the inhibition in experiment [1] was 5.2%; in experiment [2], 3.73%; in experiment [3], 4.56%; in experiment [4], -0.43%; in [5], 1.6%; in experiment [6], 2.83%. In addition, the inhibition in experiment [7] is 6.58%; in [8], 4.49%; in experiment [9], 5.71%; in [10], 3.16%; in experiment [11], -2.11%; in [12], 3.33%. Also, the inhibition came out at 3.46% in experiment [13]; 1.02% in experiment [14]; 1.2% in [15]; 1.12% in experiment [16]; 3.91% in experiment [17]; 2.08% in experiment [18]. Moreover, the inhibition in experiment [19] was 1.7%; in [20], 2.14%.
In the case of `CS(=O)(=O)CCNCc1nc(-c2ccc3ncnc(Nc4ccc(F)c(Cl)c4)c3c2)cs1`, the inhibition in experiment [1] is 0.64%; in [2], 2.39%; in [3], 3.39%; in [4], -1.31%; in experiment [5], -0.06%; in experiment [6], 0.75%. In addition, the inhibition in experiment [7] was 9.99%; in experiment [8] it was 0.06%; in experiment [9], 1.32%; in experiment [10] it was 0.76%; in [11], -2.13%; in experiment [12] it was 0.51%. The inhibition in [13] was 0.73%; in experiment [14] it was 0.12%; in experiment [15], 0.38%; in experiment [16] it was 6.34%; in experiment [17], -1.47%; in experiment [18], 0.29%. The results for the inhibition in experiment [19] and in experiment [20] were 2.89% and -0.05%, respectively.
For the compound `COc1cc2c(cc1Nc1nc(N3CCc4ccccc43)c3cc[nH]c3n1)N(C(=O)CN(C)C)CC2`, the inhibition in experiment [1] was found to be 2.57%; in experiment [2], 0.55%; in experiment [3], 4.52%; in [4], 0.08%; in experiment [5] it was 1.02%; in experiment [6] it was 0.42%. In addition, the inhibition in experiment [7] was -1.8%; in experiment [8] it was 1.6%; in experiment [9] it was 1.6%; in [10], 0.81%; in [11] it was 1.66%; in [12] it was 2.1%. The inhibition in experiment [13] came to 3.3%; in experiment [14], 0.44%; in [15], 0.4%; in experiment [16] it was 0.95%; in experiment [17], 1.09%; in [18] it was 7.85%. Further, the inhibition in experiment [19] is 44.4%; in experiment [20] it was 0.14%.
As to `COc1ccc2cc(-c3c(-c4ccncc4)nc(-c4ccc([S+](C)[O-])cc4)n3C)ccc2c1` (centres undefined), the inhibition is 2.6% in [1]; 1.16% in experiment [2]; 3.28% in [3]; 0.99% in experiment [4]; 2.01% in experiment [5]; 1.21% in experiment [6]. Moreover, the inhibition in experiment [7] is 1.86%; in experiment [8], 3.23%; in [9], 3.44%; in experiment [10] it was 4.02%; in experiment [11], -0.42%; in experiment [12], 2.74%. The inhibition in [13] is 2.79%; in experiment [14], 0.96%; in experiment [15] it was 1.53%; in experiment [16] it was -3.35%; in experiment [17] it was -1.41%; in experiment [18] it was 0.22%. For the same compound, the inhibition in experiment [19] came to 1.33%; in experiment [20] it was 0.91%.
On to `COc1cc(C)c(NC(=O)CN(C)C)cc1Nc1nc(Nc2cccc(F)c2C(N)=O)c2cc[nH]c2n1`, for which the inhibition in [1] was 20%; in experiment [2], 1.69%; in experiment [3], 20.6%; in [4] it was -0.88%; in [5], -1.98%; in experiment [6], 0.1%. Further, the inhibition in experiment [7] was -9.04%; in [8] it was -0.26%; in experiment [9], 0.04%; in experiment [10], -0.76%; in experiment [11], 0.15%; in experiment [12], 0.8%. The inhibition in experiment [13] was 1.16%; in [14], -0.59%; in experiment [15], -1.89%; in experiment [16], -0.3%; in [17], 3.87%; in experiment [18], 45.4%. Further, the values for the inhibition in [19] and in experiment [20] were 88.8% and 1.76%, respectively.
Take `COc1cccc(-n2ncc3c(N/N=C/c4cccc(F)c4)ncnc32)c1`: the inhibition in experiment [1] was -0.18%; in [2], -1.77%; in experiment [3], 0.64%; in [4] it was 1.44%; in [5], 33%; in [6], 3.77%. In addition, the inhibition was determined as 39.1% in [7]; 0.9% in experiment [8]; 13% in experiment [9]; 4% in [10]; 5.59% in experiment [11]; 0.03% in experiment [12]. For the same compound, the inhibition in [13] is 22.1%; in [14], 3.4%; in experiment [15] it was 34.2%; in experiment [16], -5.64%; in [17], 17.1%; in experiment [18], 2.25%. Moreover, the inhibition was 1.15% in [19] and -2.19% in experiment [20].
Regarding `COc1ccccc1Nc1ncc(-c2ccccc2)o1`, the inhibition in [1] stood at 3.85%; in experiment [2] it was 3.77%; in experiment [3] it was 5.78%; in [5], 0.64%; in experiment [6], 2.24%; in [7], 3.34%. The inhibition in [8] was 1.7%; in experiment [9], 4.15%; in experiment [10] it was -1.03%; in experiment [11], -1.14%; in [12], 0.89%; in experiment [13] it was 2.21%. Also, the inhibition in [14] was 0.04%; in experiment [15], 1.68%; in [16], -0.22%; in experiment [17] it was -0.99%; in experiment [18] it was 0.98%; in experiment [19], 0.86%. Moreover, the inhibition in experiment [20] turned out to be 1.23%.
Take `COC(=O)Nc1nc2cc(Oc3cccc(NC(=O)Nc4cc(C(F)(F)F)ccc4F)c3)ccc2[nH]1`: the inhibition in [1] was -0.35%; in [2], -2.32%; in [3], -1.3%; in experiment [4] it was 2.66%; in experiment [5], 0.7%; in experiment [6] it was 0.37%. For the same compound, the inhibition was -0.89% in experiment [7]; 0.62% in [8]; 1.21% in experiment [9]; -0.22% in [10]; -1.48% in [11]; 1.83% in [12]. Further, the inhibition in experiment [13] was 2.11%; in experiment [14], 0.65%; in experiment [15] it was 1.39%; in [16], -5.71%; in experiment [17], 1.18%; in [18] it was -0.8%. Moreover, the inhibition in experiment [19] was 1.04%; in [20] it was -0.93%.
